Inconclusive results are not listed. A number with no mark means an inactive call. Activity calls are given as the source filed them. Calls come from the whole dose curve; as a rule, active = well fitted activation curve with a large enough effect; inconclusive = small, poorly fitted or top-dose-only effect; inactive = flat fitted curve, though single readings scatter. Positions of bridges follow the written chain, without caps; N, C: chain ends. Non-standard residues stand in square brackets, D forms with d. Residues, ends and D or L forms follow the SMILES beside them. *: point of attachment. X1 = CC[C@@H](C)[C@@H](N)C1=N[C@H](C(=O)*)CS1; d(aIle) = CC[C@H](C)[C@@H](N)C(=O)O; dOrn = NCCC[C@@H](N)C(=O)O
Assay: qHTS assay to identify small molecule phospholipidosis (PLD) inducers (AID 1259344)
Conditions: HepG2 phospholipidosis, LipidTOX Red imaging, 24 h; series mostly up to 38.3 µM; PLD induction: at the top concentration
Method in brief: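 Accumulated phospholipid, stained red by LipidTOX during 24 h compound treatment of HepG2 cells at 37 C, is quantified from images as pit number and intensity, normalised per cell using Hoechst-stained nuclei.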
For `CC(C)(C)c1ccc2c(S(=O)(=O)O)c(C(C)(C)C)ccc2c1`, the Potency was “inactive”. With `N[C@H](C(=O)O)[C@@H]1CC(Cl)=NO1` the “PLD induction” value was -1.19%. In the case of `O=C1CC[C@@H](C(=O)N[C@H]2C[C@@H]2c2ccccc2)N1`, the “PLD induction” value is reported as -0.412%. For `CCCCCCOC(=O)c1cccnc1`, the “PLD induction” value was -0.444%. In the case of `CC[C@@H](C)[C@@H](N)C1=N[C@H](C(=O)N[C@@H](CC(C)C)C(=O)N[C@@H](CCC(=O)O)C(=O)N[C@@H](C(=O)N[C@@H]2CCCCNC(=O)[C@@H](CC(N)=O)NC(=O)[C@@H](CC(=O)O)NC(=O)[C@@H](Cc3cnc[nH]3)NC(=O)[C@@H](Cc3ccccc3)NC(=O)[C@@H]([C@H](C)CC)NC(=O)[C@@H](CCCN)NC2=O)[C@@H](C)CC)CS1` (X1-LE[d(aIle)][dK][dOrn][dI][dF][dH][dD][dN]; lactam 4-C), the Potency is reported as “inactive”. For `CCCCCCCCCCCCCCCC(=O)OC[C@H](COP(=O)([O-])OCC[N+](C)(C)C)OC(=O)CCCCCCCCCCCCCCC`, the “PLD induction” value was -0.199%. In the case of `CC[C@H]1OC(=O)C[C@@H](O)[C@H](C)[C@@H](O[C@@H]2O[C@H](C)[C@@H](O)[C@H](N(C)C)[C@H]2O)[C@@H](CCN2C[C@H](C)C[C@H](C)C2)C[C@@H](C)C(=O)/C=C/C(C)=C/[C@@H]1CO[C@@H]1O[C@H](C)[C@@H](O)[C@@H](OC)[C@H]1OC`, the “PLD induction” value is reported as 0.424%. With `CON=C1C[C@]2(C[C@@H]3C[C@@H](C/C=C(\C)C[C@@H](C)/C=C/C=C4\CO[C@@H]5[C@H](O)C(C)=C[C@@H](C(=O)O3)[C@]45O)O2)O[C@H](/C(C)=C/C(C)C)[C@H]1C` the Potency was “inactive”.
% is set by controls: 0 for no effect and ±100 for the full control effect.
